DAX1 inh-1 – DAX1 (NR0B1) inhibitors on StAR promoter, primary screen, cell-based, luminescence, SF-1 (NR5A1), full-length DAX-1; 370,000 tested, 1.1% active; AID 652010, 2013; HEK293T StAR-luciferase reporter, SF-1/DAX-1 repression relief; inhibition, % at 6.8 µM;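 active = inhibition above the mean over all tested compounds plus 3 SD, cut at about 3.6% in these data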;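 also: 0% = DAX-1 cells with DMSO and 100% = cells lacking DAX-1 with DMSO; higher inhibition means more luminescence from relief of DAX-1 repression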
DAX1 inh-2 – DAX1 (NR0B1) inhibitors, primary screen, cell-based, HEK293, Gal4-DAX1, luciferase luminescence; HEK293 Gal4-DAX1 luciferase reporter; inhibition, % at 6.75 µM; 340,000 tested, 0.99% active; AID 504766, 2011;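 active = inhibition above the mean over all tested compounds plus 3 SD, cut at about 4.2% in these data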;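 also: 0% = DAX1-transfected cells with DMSO and 100% = empty-vector control cells with DMSO; inhibition shows as a rise in luminescence from relieved DAX1 repression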
hgDAF-12 ag – H. glycines DAF-12 receptor agonists, primary screen, cell-based, luminescence, HEK293, GAL4 fusion, UAS-luciferase; activation, % at 6.8 µM; Nuclear hormone receptor DAF-12 (Heterodera glycines), GAL4 fusion; HEK293 GAL4-hgDAF12 UAS-luciferase reporter, agonist luminescence; normalized to butyrate control; 370,000 tested, 1.8% active;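 active = activation above a cutoff set at the mean of all screened compounds plus 3 SD, cut at about 10% in these data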;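 also: 0% = DMSO wells and 100% = sodium butyrate wells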
ssDAF-12 act – S. stercoralis DAF-12 nuclear receptor activators, primary screen, cell-based, luminescence, HEK293, GRIP1 co-expression, lit1-tk-luc | HEK293 ssDAF-12/GRIP1 lit1-tk-luc reporter; % of 3 µM dafachronic acid response | Nuclear hormone receptor DAF-12 (Strongyloides stercoralis) | activation, % at 6.8 µM | AID 652126, 2013 | 370,000 tested, 1% active;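 active = activation above the mean over all tested compounds plus 3 SD, cut at about 0.9% in these data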;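 also: 0% = DMSO-only wells and 100% = 3 µM delta7-dafachronic acid wells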
hcDAF-12 act – H. contortus DAF-12 nuclear receptor activators, primary screen, cell-based, luminescence, HEK293, lit1-tk-luc reporter | HEK293 hcDAF-12 lit1-tk-luc reporter; 0% DMSO, 100% Δ7-dafachronic acid | activation, % at 6.8 µM | 370,000 tested, 1.4% active;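 active = activation above the mean of all tested compounds plus 3 SD, cut at about 5.5% in these data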;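 also: 100% = response to 3 µM Δ7-dafachronic acid high control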
LXR ag – LXR agonists, Gal4 luciferase reporter, confirmation, counter-screen for hcDAF-12 agonist project, cell-based, luminescence, HEK293, H. contortus campaign; HEK293 Gal4-LXR tk-luc reporter, 24 h; normalized: DMSO 0%, positive control 100%; activation, % at 6.8 µM; 3,400 tested, under 10 active; AID 743027, 2013; shares compounds with hcDAF-12 act;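 active = mean percent activation of the reporter above a cutoff set as the average over tested compounds plus their standard deviation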
Target sequence (P55055 whole entry, looked up, the tested form may be a part): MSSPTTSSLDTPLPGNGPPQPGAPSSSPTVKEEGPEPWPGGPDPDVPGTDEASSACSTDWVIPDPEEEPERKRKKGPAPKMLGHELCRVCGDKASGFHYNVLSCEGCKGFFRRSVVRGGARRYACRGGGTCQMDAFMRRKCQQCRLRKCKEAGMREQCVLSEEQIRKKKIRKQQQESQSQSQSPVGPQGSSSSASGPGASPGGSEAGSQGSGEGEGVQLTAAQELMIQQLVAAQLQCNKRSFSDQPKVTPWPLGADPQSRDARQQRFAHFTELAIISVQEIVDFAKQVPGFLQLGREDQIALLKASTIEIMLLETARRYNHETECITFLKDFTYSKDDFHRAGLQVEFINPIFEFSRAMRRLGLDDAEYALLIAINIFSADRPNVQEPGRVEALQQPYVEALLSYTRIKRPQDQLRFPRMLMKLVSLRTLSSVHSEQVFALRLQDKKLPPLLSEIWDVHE
hcDAF12 ag – H. contortus DAF-12 receptor agonists, confirmation, cell-based, luminescence, HEK293, lit1-tk-luc, triplicate; HEK293 hcDAF-12 lit1-tk-luc reporter; % of Δ7-dafachronic acid response; 3,400 tested, 61% active; AID 743032, 2013; shares compounds with hcDAF-12 act; activation, % at 6.8 µM;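 active = mean activation across triplicate tests above the threshold derived from the earlier primary screen, cut at about 5.5% in these data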;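 also: 0% = DMSO only wells and 100% = 3 µM Δ7-dafachronic acid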
Numbers without * were called inactive. In the library only some 4.1% were active in any assay of this set; here they are far more common.

What do the screens show for `Cc1csc(NC(=O)c2cc3c(s2)CCCC3)n1`?
DAX1 inh-1: 2; DAX1 inh-2: -2; hgDAF-12 ag: 12*; ssDAF-12 act: 0; hcDAF-12 act: 11*; LXR ag: 1; hcDAF12 ag: 7.0*

How did CCc1ccc(/C=C/C(=O)C2C(=O)c3ccccc3C2=O)cc1 do in these assays?
DAX1 inh-1: 3; DAX1 inh-2: 0; hgDAF-12 ag: 7; ssDAF-12 act: 1.0*; hcDAF-12 act: 8.8*; LXR ag: 0; hcDAF12 ag: 5.9*

How did O=C(C1CC1)C1(C(=O)N2CCOCC2)CC(c2ccccn2)=NO1 (stereo not given) do in these assays?
DAX1 inh-1: 1; hgDAF-12 ag: 0; ssDAF-12 act: -2; hcDAF-12 act: -2

Results for O=C(CC1CCCC1)N1CC[C@H]2[C@H](CCCN2Cc2ccc(F)cc2)C1 ?
DAX1 inh-1: -1; hgDAF-12 ag: 3; ssDAF-12 act: -2; hcDAF-12 act: 0

How did COc1ccc(-n2c(SCC(=O)Nc3ccccc3-c3ccccc3)nnc2-c2ccccc2)cc1 do in these assays?
DAX1 inh-1: -1; hgDAF-12 ag: 1; ssDAF-12 act: 0; hcDAF-12 act: -2

How did CC(C)C[C@H](NC(C)(C)C(=O)NC1CCCCC1)C(=O)NCC(c1ccccc1)c1ccccc1 do in these assays?
hgDAF-12 ag: 3; ssDAF-12 act: -1; hcDAF-12 act: -1

Results for CNc1ccccc(-c2ccc3ccccc3n2)c1=O ?
DAX1 inh-1: 0; DAX1 inh-2: 0; hgDAF-12 ag: 3; ssDAF-12 act: 0; hcDAF-12 act: 7.0*; LXR ag: 1; hcDAF12 ag: 7.2*

What do the screens show for `Cc1ccc(Nc2nc(N)c3ccccc3n2)cc1Cl`?
DAX1 inh-1: 3; DAX1 inh-2: 0; hgDAF-12 ag: 12*; ssDAF-12 act: 3.6*; hcDAF-12 act: 12*; LXR ag: 2; hcDAF12 ag: 15*

How did Cc1cc(OC(C)CCN2CCC(C(O)(c3ccccc3)c3ccccc3)CC2)ccc1Br (stereo not given) do in these assays?
DAX1 inh-1: -1; hgDAF-12 ag: 6; ssDAF-12 act: -1; hcDAF-12 act: 6.8*; LXR ag: 0; hcDAF12 ag: 3

How did NC(=O)c1ccccc1NC(=O)/C=C/C(=O)O do in these assays?
DAX1 inh-1: 0; DAX1 inh-2: 2; hgDAF-12 ag: 9; ssDAF-12 act: -1; hcDAF-12 act: 0

How did O=C(NCCN1CCOCC1)/C(=C/c1ccccc1)NC(=O)c1ccccc1 do in these assays?
DAX1 inh-1: 0; DAX1 inh-2: 0; hgDAF-12 ag: 5; ssDAF-12 act: -1; hcDAF-12 act: -2

How did COc1ccc2c(c1)[nH]c1c(=O)n(N)cnc12 do in these assays?
DAX1 inh-1: 1; DAX1 inh-2: 5.7*; hgDAF-12 ag: 1; ssDAF-12 act: 1; hcDAF-12 act: 9.7*; LXR ag: 0; hcDAF12 ag: 6.4*

Results for Cc1ccc(NC(=O)CN(C)CC(=O)Nc2sc3c(c2C(N)=O)CCC3)cc1 ?
DAX1 inh-1: -3; DAX1 inh-2: 0; hgDAF-12 ag: -5; ssDAF-12 act: -1; hcDAF-12 act: -3

Results for Cc1ccc(CN2CCCCC(NC(=O)c3ccc(COc4ccccc4)cc3)C2=O)cc1 (stereo not given) ?
DAX1 inh-1: -3; hgDAF-12 ag: -4; ssDAF-12 act: -2; hcDAF-12 act: -5

How did CCOc1ccc2nc(CN3CCN(Cc4ccccc4OCC)C(CCO)C3)ccc2c1 (stereo not given) do in these assays?
DAX1 inh-1: -1; DAX1 inh-2: -3; hgDAF-12 ag: -5; ssDAF-12 act: -2; hcDAF-12 act: -4

Results for CN(N=Nc1nc[nH]c1C(=O)NN)C1CCCCC1 ?
DAX1 inh-1: 1; DAX1 inh-2: 0; hgDAF-12 ag: 5; ssDAF-12 act: 0; hcDAF-12 act: 1

What do the screens show for `Cn1ncc(Cl)c1C(=O)Nc1nc2ccc(Cl)cc2s1`?
DAX1 inh-1: 2; DAX1 inh-2: 4; hgDAF-12 ag: 12*; ssDAF-12 act: 1.1*; hcDAF-12 act: 8.5*; LXR ag: 1; hcDAF12 ag: 10*

What do the screens show for `O=C(NCC(=O)N1CCCC1)c1cccs1`?
DAX1 inh-1: 1; DAX1 inh-2: 2; hgDAF-12 ag: 3; ssDAF-12 act: -1; hcDAF-12 act: -3

What do the screens show for `CC(C)c1ccc(/C=N/NC(=O)c2ccccn2)cc1`?
DAX1 inh-1: 3; DAX1 inh-2: -1; hgDAF-12 ag: 10; ssDAF-12 act: 1.0*; hcDAF-12 act: 8.3*; LXR ag: 2; hcDAF12 ag: 10*

How did Cc1ccc(NC(=O)C2=C(O)CCn3c2nc2ccccc23)cc1 do in these assays?
DAX1 inh-1: 0; DAX1 inh-2: 1; hgDAF-12 ag: 4; ssDAF-12 act: 1.9*; hcDAF-12 act: 8.9*; LXR ag: 0; hcDAF12 ag: 5

How did CC1Cc2cc(C(=O)O)ccc2O1 (stereo not given) do in these assays?
DAX1 inh-1: 0; DAX1 inh-2: 2; hgDAF-12 ag: 1; ssDAF-12 act: -1; hcDAF-12 act: 0

Results for C[C@H]1COc2cccc(N3CCC[C@H]3CO)c2S(=O)(=O)N1 ?
DAX1 inh-1: 4; hgDAF-12 ag: 0; ssDAF-12 act: -1; hcDAF-12 act: 0

What do the screens show for `CC(=O)c1ccc(NC(=O)c2sc3nc(C)c(C)c(C)c3c2N)cc1`?
DAX1 inh-1: 2; DAX1 inh-2: 6.7*; hgDAF-12 ag: 10; ssDAF-12 act: 1.2*; hcDAF-12 act: 8.2*; LXR ag: 1; hcDAF12 ag: 5.8*

What do the screens show for `Cc1cc(=O)oc2ccc(OC(=O)CN3C(=O)c4cccc([N+](=O)[O-])c4C3=O)cc12`?
DAX1 inh-1: 0; DAX1 inh-2: 0; hgDAF-12 ag: 1; ssDAF-12 act: -1; hcDAF-12 act: 8.8*; LXR ag: 0; hcDAF12 ag: 2

Source: PubChem (The Scripps Research Institute Molecular Screening Center)
